# Reference: publication PMC11102866, “Nucleosome-bound NR5A2 structure reveals pioneer factor mechanism by DNA minor groove anchor competition”
# Changes are numbered by the printed parent chain. Names and notes keep the numbering of the source.
# B1: 12 (nucleosome)
# DNA 1: ATCCTGGAGAATCCTCAAGGCCAGGCCGCTCAATTGGTCGTAGACAGCTCTAGCACCGCTTAAACGCACGTACGCGCTGTCCCCCGCGTTTTAACCGCCAAGGGGATTACTCCCTAGTCTCCAGGCACGTGTCAGATATATACATCCTGTGAT
# DNA 2: ATCACAGGATGTATATATCTGACACGTGCCTGGAGACTAGGGAGTAATCCCCTTGGCGGTTAAAACGCGGGGGACAGCGCGTACGTGCGTTTAAGCGGTGCTAGAGCTGTCTACGACCAATTGAGCGGCCTGGCCTTGAGGATTCTCCAGGAT
# modifications: reconstituted with mouse histones H2A, H2B, H3.3 and H4
# B2: 13 (nucleosome)
# DNA 1: B1 DNA 1 with T15C, C16T, A17C, G19A, C21G, A23C, G24A
# DNA 2: B1 DNA 2 with C130T, T131G, G133C, C135T, T137G, G138A, A139G
# modifications: reconstituted with mouse histones H2A, H2B, H3.3 and H4
# B3: 110 (nucleosome)
# DNA 1: ATCCTGGAGAATCCCGGTGCCGAGGCCGCTCAATTGGTCGTAGACAGCTCTAGCACCGCTTAAACGCACGTACGCGCTGTCCCCCGCGTTTTAACCGCCAAGGGGATTACTCTCAAGGCCACAGGCACGTGTCAGATATATACATCCTGTGAT
# DNA 2: ATCACAGGATGTATATATCTGACACGTGCCTGTGGCCTTGAGAGTAATCCCCTTGGCGGTTAAAACGCGGGGGACAGCGCGTACGTGCGTTTAAGCGGTGCTAGAGCTGTCTACGACCAATTGAGCGGCCTCGGCACCGGGATTCTCCAGGAT
# modifications: reconstituted with mouse histones H2A, H2B, H3.3 and H4
# B4: 102 (nucleosome)
# DNA 1: ATCCTGGAGAATCCCGGTGCCGAGGCCGCTCAATTGGTCGTAGACAGCTCTAGCACCGCTTAAACGCACGTACGCGCTGTCCCCCGCGTTTTAACCGCCAAGGGTCAAGGCCACTAGTCTCCAGGCACGTGTCAGATATATACATCCTGTGAT
# DNA 2: ATCACAGGATGTATATATCTGACACGTGCCTGGAGACTAGTGGCCTTGACCCTTGGCGGTTAAAACGCGGGGGACAGCGCGTACGTGCGTTTAAGCGGTGCTAGAGCTGTCTACGACCAATTGAGCGGCCTCGGCACCGGGATTCTCCAGGAT
# modifications: reconstituted with mouse histones H2A, H2B, H3.3 and H4
# B5: 104 (nucleosome)
# DNA 1: B3 DNA 1 with T108C, C110A, T111G, C112G, T113C, G118T, C120T, A121C
# DNA 2: B3 DNA 2 with T33G, G34A, C36A, A41G, G42C, A43C, G44T, A46G
# modifications: reconstituted with mouse histones H2A, H2B, H3.3 and H4
# B6: 105 (nucleosome)
# DNA 1: B3 DNA 1 with A109C, C110A, T111A, C112G, T113G, A115C, G118T, C120T, A121C
# DNA 2: B3 DNA 2 with T33G, G34A, C36A, T39G, A41C, G42C, A43T, G44T, T45G
# modifications: reconstituted with mouse histones H2A, H2B, H3.3 and H4
# B7: 103 (nucleosome)
# DNA 1: B4 DNA 1 with T105G, C106T, A107C, G109A, C111G, A113C, C114A
# DNA 2: B4 DNA 2 with G40T, T41G, G43C, C45T, T47G, G48A, A49C
# modifications: reconstituted with mouse histones H2A, H2B, H3.3 and H4
# B8: 1 (nucleosome)
# DNA 1: ATCTCAAGGCCACCCGGTGCCGAGGCCGCTCAATTGGTCGTAGACAGCTCTAGCACCGCTTAAACGCACGTACGCGCTGTCCCCCGCGTTTTAACCGCCAAGGGGATTACTCCCTAGTCTCCAGGCACGTGTCAGATATATACATCCTGTGAT
# DNA 2: ATCACAGGATGTATATATCTGACACGTGCCTGGAGACTAGGGAGTAATCCCCTTGGCGGTTAAAACGCGGGGGACAGCGCGTACGTGCGTTTAAGCGGTGCTAGAGCTGTCTACGACCAATTGAGCGGCCTCGGCACCGGGTGGCCTTGAGAT
# modifications: reconstituted with mouse histones H2A, H2B, H3.3 and H4
# B9: 2 (nucleosome)
# DNA 1: B8 DNA 1 with T4C, C5T, A6C, G8A, C10G, A12C, C13A
# DNA 2: B8 DNA 2 with G141T, T142G, G144C, C146T, T148G, G149A, A150G
# modifications: reconstituted with mouse histones H2A, H2B, H3.3 and H4
# B10: 106 (nucleosome)
# DNA 1: ATCCTGGAGAATCCCGGTGCCGAGGCCGCTCAATTGGTCGTAGACAGCTCTAGCACCGCTTAAACGCACGTACGCGCTGTCCCCCGCGTTTTAACCGCCAAGGGGATTTCAAGGCCATCTCCAGGCACGTGTCAGATATATACATCCTGTGAT
# DNA 2: ATCACAGGATGTATATATCTGACACGTGCCTGGAGATGGCCTTGAAATCCCCTTGGCGGTTAAAACGCGGGGGACAGCGCGTACGTGCGTTTAAGCGGTGCTAGAGCTGTCTACGACCAATTGAGCGGCCTCGGCACCGGGATTCTCCAGGAT
# modifications: reconstituted with mouse histones H2A, H2B, H3.3 and H4
# B11: 108 (nucleosome)
# DNA 1: B3 DNA 1 with T113A, C114A, A115G, A116G, G117C, G118C, C119A, C120T, A121C
# DNA 2: B3 DNA 2 with T33G, G34A, G35T, C36G, C37G, T38C, T39C, G40T, A41T
# modifications: reconstituted with mouse histones H2A, H2B, H3.3 and H4
# B12: 107 (nucleosome)
# DNA 1: B10 DNA 1 with T109A, C110T, A111C, G113A, C115G, A117C, T118A
# DNA 2: B10 DNA 2 with A36T, T37G, G39C, C41T, T43G, G44A, A45T
# modifications: reconstituted with mouse histones H2A, H2B, H3.3 and H4
# B13: 112 (nucleosome)
# DNA 1: B3 DNA 1 with T113C, A115T, A116C, G117A, G118A, C119G, C120G, A121C
# DNA 2: B3 DNA 2 with T33G, G34C, G35C, C36T, C37T, T38G, T39A, A41G
# modifications: reconstituted with mouse histones H2A, H2B, H3.3 and H4
# B14: 111 (nucleosome)
# DNA 1: B3 DNA 1 with T113C, C114T, A115C, G117A, C119G, A121C, C122A
# DNA 2: B3 DNA 2 with G32T, T33G, G35C, C37T, T39G, G40A, A41G
# modifications: reconstituted with mouse histones H2A, H2B, H3.3 and H4
# B15: 109 (nucleosome)
# DNA 1: B3 DNA 1 with C112T, T113C, C114A, A116G, G118C, C120A, A121C
# DNA 2: B3 DNA 2 with T33G, G34T, C36G, T38C, G40T, A41G, G42A
# modifications: reconstituted with mouse histones H2A, H2B, H3.3 and H4
# How the values were obtained:
# [1] = molecular target: NR5A2 wild type;histone octamer (Homo sapiens;, UniProt O00482;C0HKE1;Q6ZWY9;P84244;P62806 1-541;2-130;2-126;2-136;2-103, |); test: SeEN-seq (EMSA of nucleosome library followed by sequencing); 0.8 uM human NR5A2; 20 mM Tris-HCl pH 7.5, 120 mM NaCl, 1 mM MgCl2, 10 uM ZnCl2, 1 mM DTT, 100 ug/ml BSA, room temperature, 30 min; 0.1 uM nucleosome library; high values mean tight binding
# [2] = molecular target: mouse Nr5a2 wild type;histone octamer (Mus musculus;, UniProt P45448;C0HKE1;Q6ZWY9;P84244;P62806 1-560;2-130;2-126;2-136;2-103, |); test: SeEN-seq (EMSA of nucleosome library followed by sequencing); 1.2 uM mouse Nr5a2; 20 mM Tris-HCl pH 7.5, 120 mM NaCl, 1 mM MgCl2, 10 uM ZnCl2, 1 mM DTT, 100 ug/ml BSA, room temperature, 30 min; 0.1 uM nucleosome library; high values mean tight binding
Binder,binding signal [1],binding signal [2]
B1,"4.6 log2 enrichment (bound/unbound, relative to Widom 601)","4.25 log2 enrichment (bound/unbound, relative to Widom 601)"
B2,"4.51 log2 enrichment (bound/unbound, relative to Widom 601)","3.55 log2 enrichment (bound/unbound, relative to Widom 601)"
B3,"0.939 log2 enrichment (bound/unbound, relative to Widom 601)","0.962 log2 enrichment (bound/unbound, relative to Widom 601)"
B4,"0.685 log2 enrichment (bound/unbound, relative to Widom 601)","0.658 log2 enrichment (bound/unbound, relative to Widom 601)"
B5,"1.03 log2 enrichment (bound/unbound, relative to Widom 601)","0.764 log2 enrichment (bound/unbound, relative to Widom 601)"
B6,"1.55 log2 enrichment (bound/unbound, relative to Widom 601)","1.09 log2 enrichment (bound/unbound, relative to Widom 601)"
B7,"0.782 log2 enrichment (bound/unbound, relative to Widom 601)","0.764 log2 enrichment (bound/unbound, relative to Widom 601)"
B8,"6.41 log2 enrichment (bound/unbound, relative to Widom 601)","5.85 log2 enrichment (bound/unbound, relative to Widom 601)"
B9,"6.87 log2 enrichment (bound/unbound, relative to Widom 601)","5.51 log2 enrichment (bound/unbound, relative to Widom 601)"
B10,"1.84 log2 enrichment (bound/unbound, relative to Widom 601)","1.23 log2 enrichment (bound/unbound, relative to Widom 601)"
B11,"0.869 log2 enrichment (bound/unbound, relative to Widom 601)","0.815 log2 enrichment (bound/unbound, relative to Widom 601)"
B12,"0.733 log2 enrichment (bound/unbound, relative to Widom 601)","0.834 log2 enrichment (bound/unbound, relative to Widom 601)"
B13,"0.87 log2 enrichment (bound/unbound, relative to Widom 601)","0.753 log2 enrichment (bound/unbound, relative to Widom 601)"
B14,"1.01 log2 enrichment (bound/unbound, relative to Widom 601)","1.02 log2 enrichment (bound/unbound, relative to Widom 601)"
B15,"0.938 log2 enrichment (bound/unbound, relative to Widom 601)","0.719 log2 enrichment (bound/unbound, relative to Widom 601)"
